Measurements published in PubChem BioAssay (NCI).
About 83,000 compounds went through this panel and 20% of them were active in at least one assay; those are over-represented in the sample as a whole.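 Values shown are percent growth following 48 h exposure of cells in 96-well plates to a single concentration of compound; below 10 was considered active.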 Values without a mark were called inactive. Calls of active or inactive are those of the source.

What was measured:
Experiment in all cases: NCI-60 one-dose screen, 48 h (100 = growth as untreated, 0 = no growth, -100 = all killed)
Details in all cases: 10 µM unless noted
[1] = system: HCT-15 colon
[2] = system: HT29 colon
[3] = system: SNB-75 CNS
[4] = system: U251 CNS
[5] = system: PC-3 prostate
[6] = system: UACC-62 melanoma
[7] = system: LOX IMVI melanoma
[8] = system: SK-MEL-28 melanoma
[9] = system: SK-MEL-2 melanoma
[10] = system: EKVX NSCLC
[11] = system: SN12C renal
[12] = system: UO-31 renal
[13] = system: TK-10 renal
[14] = system: ACHN renal
[15] = system: CAKI-1 renal
[16] = system: A498 renal
[17] = system: CCRF-CEM leukemia
[18] = system: MOLT-4 leukemia
[19] = system: SK-MEL-5 melanoma
[20] = system: SNB-19 CNS

Structure (SMILES) | growth [1] [%] | growth [2] | growth [3] | growth [4] | growth [5] | growth [6] | growth [7] | growth [8] | growth [9] | growth [10] | growth [11] | growth [12] | growth [13] | growth [14] | growth [15] | growth [16] | growth [17] | growth [18] | growth [19] | growth [20] [%]
O=C(N/N=C/c1ccc([N+](=O)[O-])cc1)c1ccc2nc(-c3ccc(Cl)cc3)[nH]c2c1 | 29.9 | 8.25% (active) | 69.3% | 22.3% | 21.4% | 43.7% | -0.908% (active) | 45.3% | 66.7% | 49% | 19.6% | 42.6% | 89.8% | 32.3% | 42.7% | -0.501% (active) | 9.87% (active) | 4.24% (active) | – | –
COc1ccc(NC(=O)c2ccc(C(=O)Nc3ccc(OC)cc3OC)cc2)c(OC)c1 | 81.4 | 90% | -39.3% (active) | 46.3% | 75.9% | 73.8% | 71.8% | 101% | 80.4% | 73.7% | 65% | 52.4% | – | 71.9% | 68.1% | 58.6% | 90% | 94.3% | 96.7% | –
COc1ccc(C(c2cc(OC)c(OC)c(OC)c2)N2CCCC2)cc1 (stereo not drawn) | 52.7 | 40.6% | 84.1% | 77.8% | 63.9% | 57.4% | 73% | 80.1% | 55.7% | 87.8% | 108% | 75.1% | 88.3% | 103% | 77.5% | 31.2% | 71.2% | 78.1% | 65.2% | –
CCCn1c(=S)sc2c1nc(C)n1c(Nc3ccccc3)nnc21 | 74.8 | 87.5% | 102% | 60.9% | 93.5% | 32.3% | 66.2% | 104% | -0.18% (active) | 36.6% | 55.6% | 71.6% | 86.7% | 82.8% | 93.9% | 57.2% | 66.3% | 31.1% | – | –
COP(=O)(OC)c1nnn(-c2cccc([N+](=O)[O-])c2)c1C | 106 | 105% | 93.6% | 99.7% | 98.7% | 99.2% | 96% | 113% | 106% | 106% | 104% | 84.5% | 99% | 106% | 97.2% | 101% | 104% | 101% | 100% | –
COc1cc2nc(Nc3cccc(F)c3)nc(Nc3cc(C)[nH]n3)c2cc1OC | – | -54.9% [20 µM] (active) | -97.5% [20 µM] (active) | -55.5% [20 µM] (active) | -81% [20 µM] (active) | -95.7% [20 µM] (active) | -82.3% [20 µM] (active) | -99.3% [20 µM] (active) | -68.2% [20 µM] (active) | -67.4% [20 µM] (active) | -94.3% [20 µM] (active) | -98.7% [20 µM] (active) | -71% [20 µM] (active) | -97.1% [20 µM] (active) | -97.7% [20 µM] (active) | -83% [20 µM] (active) | -19.7% [20 µM] (active) | -40.8% [20 µM] (active) | -90.1% [20 µM] (active) | –
Nc1n[nH]c2ccc([C@@H]3Nc4cc5[nH]ncc5cc4[C@H]4C5CCC(C5)[C@@H]34)cc12 (stereo partly drawn) | – | 6.61% (active) | -9.87% (active) | 19% | 25.1% | 33.8% | 25.4% | 60.1% | 65.2% | 35.2% | 36.4% | 40.2% | 62.4% | 32.1% | 34.5% | -15.7% (active) | 11.2% | 22.5% | 9.55% (active) | 20.4
CCc1ccc(CCC(=O)Nc2ncc(Cc3ccc(Cl)cc3)s2)o1 | – | 8.1% (active) | -7.87% (active) | 22.8% | 29.3% | 33.3% | 47.6% | 66.3% | 44.1% | 37.2% | 44.8% | 43% | 60% | 48.3% | 31.9% | 0.963% (active) | 22.4% | 36.5% | 34.6% | 50.6
